The campaign covered roughly 300,000 compounds. About 2,700 (0.9%) were called active. For the sample, actives were picked, then their nearest neighbours and some compounds at random. A number with no mark means an inactive call.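 The calls were made as follows: active = mean inhibition of at least 30% with at least half of replicates also reaching 30%; inconclusive = no clear call, values can overlap the other calls; inactive = the rest.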

The experiment addresses Golgi-associated PDZ and coiled-coil motif-containing protein (Homo sapiens) (UniProt Q9HD26). Nature of the experiment: blockade of CAL PDZ-reporter peptide interaction – biochemical, fluorescence polarization, untagged CAL PDZ, HTS, primary screen (AID 602252).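 Also: 0% = DMSO neutral control and 100% = excess unlabeled competitor peptide PRC23.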 The conditions noted are these: purified CAL PDZ, TMR-peptide fluorescence polarization, 1 h; at 24.9 µM; active compounds read high. (In general: Fluorescence polarisation rises when a labelled molecule tumbles more slowly, as on binding a larger partner.)
As for `CCCNC(=O)c1c(Cl)cnn1-c1ccc(C)cc1`, the inhibition (commonly the change of the read-out against control, counted positive when it falls) was 4.34%.

`COc1ccc(Nc2ncnc3sc(-c4ccccc4)cc23)c(OC)c1`: the inhibition is 179% (active).

For the molecule `O=C(CSC(=S)N1CCCCC1)c1c(F)cccc1F`, the inhibition is 79.2% (active).

In the case of `COc1ccc(CC(=O)NC(C)c2ccc(Cl)c(Cl)c2)cc1S(=O)(=O)N1CCOCC1` (centres undefined), the inhibition is -1.91%.

As to `CC[C@@H]1CCCCc2ccccc2[C@@H](C(=O)C[C@H](O)CC(C)=O)OC1=O`, the inhibition was 1.2%.

Turning to `Cc1cc(C)cc(C(=O)NCC(=O)OCC(=O)N2CCCCC2)c1`, the inhibition was -4.99%.

Regarding `CC(=NNC(=S)N1CCCCCC1)c1ccccn1`, the inhibition is -1.44%.

Turning to `Cc1c([N+](=O)[O-])c(N)nn1C`, the inhibition is 46.7% (active).

As for `Cc1cc(CNC(=O)C2CCC(=O)N(CCc3ccc(Cl)cc3)C2)no1` (centres undefined), the inhibition was 45.2% (active).

Take `O=C1OCC2=C1C(c1ccc(Cl)cc1)c1cc3c(cc1O2)OCO3` (centres undefined): the inhibition was 7.51%.

Turning to `C=CCC[C@@H](Cc1ccc(F)cc1)C(=O)OC[C@@H](C)NC(=O)[C@H](CC=C)CC(=O)N(CCO)Cc1ccccc1`, the inhibition is 3.24%.

`CCN(CC(=O)NCCCN1CCOCC1)S(=O)(=O)c1cc(Cl)ccc1Cl`: the inhibition is 6.12%.

For `CC(=O)c1c(C)[nH]c(C(=O)OCC(=O)NCCC(C)C)c1C`, the inhibition was 66.4% (active).

As to `Cc1cccc(C(=O)N[C@H](C(=O)NCc2cccs2)C(C)C)c1`, the inhibition was -0.924%.

`CN(C)S(=O)(=O)c1cccc(NC(=O)COC(=O)/C=C/c2cccs2)c1`: the inhibition is -0.792%.

For `COc1ccc(CNC(=O)C[C@H]2C[C@H](C(=O)N3CCOCC3)[C@@]3(CCC4CCCC4)c4[nH]c5ccc(Cl)cc5c4CCN3C2=O)cc1OC`, the inhibition is -0.587%.

As for `O=C(CSc1nnc(CNC(=O)c2ccc(F)cc2)o1)Nc1ccc2c(c1)OCO2`, the inhibition was 74.1% (active).

Consider `Cc1ccccc1NCC(=O)N/N=C\c1ccc([N+](=O)[O-])s1`, for which the inhibition is -2.26%.

For `CCOC(=O)C(C)n1cnc2sc(C)c(C)c2c1=O` (centres undefined), the inhibition is -4.48%.

As to `COc1ccc(/C=C2\SC(=N)N(c3ccc(F)cc3)C2=O)cc1`, the inhibition was -1.62%.

For `C=CC(COCc1ccccc1)N(CC(=O)OC)S(=O)(=O)c1cc(Br)ccc1OC` (centres undefined), the inhibition was -5.08%.

`CCN1CCN(CCNC(=O)c2ccc3c(c2)NC(=O)/C(=C\c2ccc(OC)c(OC)c2)S3)CC1`: the inhibition was 55.5% (active).

For the molecule `O=[N+]([O-])c1ccc(C=NN=Cc2ccc([N+](=O)[O-])cc2)cc1`, the inhibition is 76.3% (active).

As to `CSCCC(NC(=O)c1ccccc1)C(=O)N1CCCCCCC1` (centres undefined), the inhibition is -1.09%.

For `COc1cc(OC)cc(-c2cc3ccc(F)cc3cn2)c1`, the inhibition was -1.91%.

Turning to `O=C(O)CN1CCN(C(c2ccccc2)c2ccccc2)CC1`, the inhibition is 0.69%.

For the molecule `COc1ccc(N2CCN(C(CNS(=O)(=O)c3ccc(C)cc3)c3ccccc3)CC2)cc1` (centres undefined), the inhibition is -2.12%.

Take `CC(C)(C)NS(=O)(=O)NC(=O)C1=C(N2CCCC2)COC1=O`: the inhibition is -3.4%.

For `CN1CCN(S(=O)(=O)c2ccc(N3CCN(c4ccccc4O)CC3)c([N+](=O)[O-])c2)CC1`, the inhibition is -6.2%.

For `OCCC1CN(Cc2ccc3nsnc3c2)CCN1C1CCCC1` (centres undefined), the inhibition was 2.19%.

`CC(C)/C=N/NC(=O)c1cc(Br)ccc1O`: the inhibition was -1.22%.

`COc1ccccc1N1CCN(/N=C\C(Br)=C\c2ccccc2)CC1`: the inhibition is 1.35%.

Regarding `Oc1ccc(-c2[nH]ncc2-c2nc3ccccc3s2)c(O)c1`, the inhibition is -4.79%.

On to `COc1ccc(-c2ccc(CCC(=O)O)n2-c2ccc(O)cc2)cc1`, for which the inhibition was -0.609%.

With `Cn1c(SCC(=O)Nc2ccc(Br)cc2F)nnc1-c1ccco1`, the inhibition is -0.672%.

For the molecule `CCCCc1nnc(NC(=O)CS(=O)(=O)Cc2ccccc2)s1`, the inhibition is 30.2% (active).

On to `Cc1ccc(C(=O)Nc2ccccc2-c2ccccc2)cc1S(=O)(=O)Nc1ccccc1`, for which the inhibition is -1.73%.

Consider `CCCCn1c(=S)[nH]c2ccccc2c1=O`, for which the inhibition was -2.2%.

Consider `Cc1cc(-n2nc(C)cc2C)n2ncc(-c3ccccc3)c2n1`, for which the inhibition is -1.01%.

On to `Cc1ccc(S(=O)(=O)N(C)C)cc1NC(=O)CN1c2cccc3cccc(c23)S1(=O)=O`, for which the inhibition was 1.34%.

In the case of `Cc1sc2ncnc(N3CCC(C(=O)Nc4ccc(F)cc4Cl)CC3)c2c1C`, the inhibition was -2.24%.

Consider `Cc1cc2c(cc1C)NC1(C[C@H]3CCC(=O)N4CC[C@@H](C1)[C@@H]34)C(=NC(C)(C)CC(C)(C)C)N2` (some centres undefined), for which the inhibition is -3.52%.

As for `COc1ccccc1C(=O)CSc1cccc[n+]1[O-]`, the inhibition was 1.87%.

Consider `C=CC[C@H](CC(=O)N(CCO)Cc1ccccc1)C(=O)N[C@@H](COC(=O)[C@@H](CC=C)Cc1ccc(F)cc1)Cc1ccccc1`, for which the inhibition was -5.7%.

As to `COc1ccc(CCNc2nc(-c3cccc(NC(C)=O)c3)cs2)cc1OC`, the inhibition is 57.3% (active).

As for `O=C(CSc1cccc[n+]1[O-])c1ccc(-c2ccccc2)cc1`, the inhibition was 0.814%.

Regarding `FC(F)(F)c1ccc(-c2cccc3c2C2CC3CCN2Cc2ccccc2)cc1` (centres undefined), the inhibition was -2.76%.

Regarding `Cc1cc(C(F)(F)F)n2ncc(-c3ccccc3)c2n1`, the inhibition is 50.2% (active).

With `O=C(CSC(=S)N1CCOCC1)c1ccccc1`, the inhibition was 0.137%.

Consider `CCOc1ccc(NC(=O)CN(C)C(=O)CSc2ccccc2)cc1OCC`, for which the inhibition was -0.51%.

Take `Cc1cccc(OC(=O)c2sc3ncn(C)c(=O)c3c2C)c1`: the inhibition is -1.6%.

As for `Cn1cnnc1Sc1ccc(CN2CCN(C3CCCC3)C(CCO)C2)o1` (centres undefined), the inhibition is 2.66%.

With `CSc1ncccc1C(=O)N1CCCC(CCC(=O)NCc2ccccc2F)C1` (centres undefined), the inhibition is 4.75%.

In the case of `Cc1cccc(CC2(O)C(=O)Nc3ccccc32)n1` (centres undefined), the inhibition was 3.12%.

Turning to `COc1ccc(N=C2C=CC(=O)O2)cc1`, the inhibition was -18.5%.

With `CC(C)c1ccc(C=NNc2ccc([N+](=O)[O-])cn2)cc1`, the inhibition was -3.5%.

On to `O=C(CN1CCN(c2ccccn2)CC1)NC1CCCCC1`, for which the inhibition is 11.4%.

With `O=C(NCCC(=O)N1O[C@@H]2C=C[C@H]1C2)OCC1c2ccccc2-c2ccccc21`, the inhibition is -5.2%.

With `CCN(CC)C(=O)[C@H]1C[C@H](CC(=O)NCC23CC4CC(CC(C4)C2)C3)C(=O)N2CCc3c([nH]c4cc(CCC(=O)N(C)C)ccc34)[C@]12C`, the inhibition was -1.84%.

The record behind these values is PubChem BioAssay AID602252 (Broad Institute, 2012).
